“And” between values parts separate entries of the source, which are not always exact repeats. Equal values may be shown once. The source made the active and inactive calls.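 The calls were made as follows, unless noted: active = mean z-score across replicates of 1.96 or higher in either the MELAS or the Rieske mutant cell line; inactive = the rest.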
Legend:
[1] = survival rescue of mitochondrial mutant cells in low glucose, primary screen, MELAS cybrids, Rieske KO mouse fibroblasts, CellTiter-Glo (AID 1508586);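 also: z relative to plate mean and SD of compound and empty wells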
[2] = phospholipid biosynthesis inhibitors in animal cells, primary screen, cell-based, LOPAC library, screen 4 (AID 1347384; call rule not given here); details: phospholipid biosynthesis inhibition screen, at 10 µM
[3] = biological target: NAD(+) hydrolase SARM1 (Homo sapiens) (UniProt Q6SZW1); assay: SARM1 TIR NADase inhibitors, cell lysate, NAD-Glo luminescence (AID 1508614;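 active = compound whose remaining NAD level is above about 45 nM, limit read from the data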;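 also: higher remaining NAD means stronger inhibition of SARM1 NADase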); details: SAM-TIR HEK293T lysate NADase, at 1 µM, stronger effect = higher value
[4] = biological target: Mitogen-activated protein kinase 7 (Homo sapiens) (UniProt Q13164); assay: ERK5 transactivation activators in reporter cells, primary screen, cell-based, HTS (AID 1508626;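 active = luciferase signal above three times the same-plate solvent-only control wells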;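 also: luciferase driven by Gal4-ERK5 fusion binding five Gal4 sites before minimal TATA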); details: HeLa Gal4-ERK5 transactivation, 18 h, at 5 µM, stronger effect = higher value
[5] = viability rescue of complex I mutant cybrids, primary screen, cell-based, galactose medium, ATP luminescence (AID 1645843;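 active = z-score of at least 1.8 in each of two replicates, scored against plate mean and spread of sample wells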;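 also: positive z means more ATP and so rescue of galactose-driven cybrid death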); details: complex I mutant cybrid cells, 72 h, stronger effect = higher value
[6] = MELAS cybrid survival, CellTiter-Glo 48 h, stronger effect = higher value
[7] = Rieske KO mouse fibroblast survival, CellTiter-Glo 72 h

Chain of NAD(+) hydrolase SARM1 (Homo sapiens) (Q6SZW1 whole entry, looked up, the tested form may be a part): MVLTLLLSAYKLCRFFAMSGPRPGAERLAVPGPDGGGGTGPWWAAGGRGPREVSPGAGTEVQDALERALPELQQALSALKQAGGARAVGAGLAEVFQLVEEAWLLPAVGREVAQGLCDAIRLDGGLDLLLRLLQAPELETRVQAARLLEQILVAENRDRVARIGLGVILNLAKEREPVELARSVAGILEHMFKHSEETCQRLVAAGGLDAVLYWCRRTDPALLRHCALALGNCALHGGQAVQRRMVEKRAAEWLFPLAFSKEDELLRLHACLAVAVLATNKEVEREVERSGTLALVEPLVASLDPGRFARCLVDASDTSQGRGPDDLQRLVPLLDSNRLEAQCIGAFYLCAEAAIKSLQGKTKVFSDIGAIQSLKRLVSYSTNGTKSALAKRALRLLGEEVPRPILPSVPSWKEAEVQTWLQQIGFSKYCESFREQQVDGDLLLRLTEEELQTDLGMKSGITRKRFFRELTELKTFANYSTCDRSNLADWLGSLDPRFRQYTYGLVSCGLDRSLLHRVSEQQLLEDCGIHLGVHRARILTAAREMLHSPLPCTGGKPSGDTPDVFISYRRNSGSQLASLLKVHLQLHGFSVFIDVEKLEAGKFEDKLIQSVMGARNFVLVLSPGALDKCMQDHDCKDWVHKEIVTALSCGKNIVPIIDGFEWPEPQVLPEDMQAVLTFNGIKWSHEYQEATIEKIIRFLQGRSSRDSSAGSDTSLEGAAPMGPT
Chain of Mitogen-activated protein kinase 7 (Homo sapiens) (Q13164 whole entry, looked up, the tested form may be a part): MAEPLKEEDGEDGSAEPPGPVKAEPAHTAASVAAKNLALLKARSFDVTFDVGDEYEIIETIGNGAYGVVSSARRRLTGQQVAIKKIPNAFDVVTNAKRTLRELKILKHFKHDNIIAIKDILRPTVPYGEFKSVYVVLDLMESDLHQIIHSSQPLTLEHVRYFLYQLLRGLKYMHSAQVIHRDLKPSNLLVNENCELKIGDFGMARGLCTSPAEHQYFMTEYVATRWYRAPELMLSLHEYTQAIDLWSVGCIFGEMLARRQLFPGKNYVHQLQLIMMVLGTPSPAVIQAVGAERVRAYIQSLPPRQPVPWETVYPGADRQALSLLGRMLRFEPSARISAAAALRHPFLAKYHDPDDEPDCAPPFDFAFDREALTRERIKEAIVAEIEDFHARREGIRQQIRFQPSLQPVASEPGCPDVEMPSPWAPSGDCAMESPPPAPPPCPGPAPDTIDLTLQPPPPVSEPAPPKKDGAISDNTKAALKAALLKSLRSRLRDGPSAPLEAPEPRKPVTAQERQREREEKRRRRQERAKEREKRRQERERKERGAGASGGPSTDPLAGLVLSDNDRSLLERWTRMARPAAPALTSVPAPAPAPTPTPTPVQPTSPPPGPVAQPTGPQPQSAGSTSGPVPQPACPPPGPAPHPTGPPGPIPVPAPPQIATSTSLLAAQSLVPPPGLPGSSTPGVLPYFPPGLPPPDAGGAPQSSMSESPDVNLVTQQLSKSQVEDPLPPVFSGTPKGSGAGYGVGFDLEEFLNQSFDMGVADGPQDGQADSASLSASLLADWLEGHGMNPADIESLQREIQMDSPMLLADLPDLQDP

Row | SMILES | z-score [1, 6] | z-score [1, 7] | outcome [2] | remaining NAD [3] | luciferase signal [4] | z-score [5]
1 | O=C1[C@H]2CCCC[C@H]2C(=O)N1CCCCN1CCN(c2nsc3ccccc23)CC1 | 1.02 (inactive) | 0.693 |  |  |  | 
2 | O=C1NCC2(CCN(CCc3ccccc3)CC2)O1 | -0.249 (inactive) and 0.534 (inactive) | -0.174 and -0.0853 | inactive | 10 nM (inactive) | 52 AU (inactive) | 0.155 (inactive)
3 | O=C(CCNNC(=O)c1ccncc1)NCc1ccccc1 | -0.952 (inactive) and 0.716 (inactive) | -0.171 and 0.697 | inactive | 10 nM (inactive) | 76 AU (inactive) | 0.035 (inactive) and 0.205 (inactive) and 0.305 (inactive)
4 | CCCCC1C(=O)N(c2ccccc2)N(c2ccccc2)C1=O | 0.0284 (inactive) and -1.01 (inactive) and 0.0538 (inactive) | 0.0743 and -0.296 and -0.0136 | inactive | 10 nM (inactive) | 156 AU (active) | 0.865 (inactive) and 0.7 (inactive)
5 | COCCc1ccc(OCC(O)CNC(C)C)cc1 (stereo unspecified) | -0.374 (inactive) and 0.559 (inactive) and -0.0156 (inactive) | -0.175 and -0.344 and -0.724 | inactive | 10 nM (inactive) | 40 AU (inactive) | 0.4 (inactive) and 0.695 (inactive)
6 | O=C1CC2(CCCC2)CC(=O)N1CCCCN1CCN(c2ncccn2)CC1 | 0.0234 (inactive) and -0.506 (inactive) and -2.15 (inactive) | -3.18 and -0.781 and 0.669 | inactive | 10 nM (inactive) | 112 AU (inactive) | 
7 | OCc1cc(C(O)CNCCCCCCOCCCCc2ccccc2)ccc1O (stereo unspecified) | 0.496 (inactive) and 0.0699 (inactive) | -0.33 and 0.063 | inactive |  |  | 
8 | CN(C)C(=O)Oc1cccc([N+](C)(C)C)c1 | 0.498 (inactive) and -0.72 (inactive) | 0.395 and -0.634 | inactive | 10 nM (inactive) | 48 AU (inactive) | 0.53 (inactive) and 0.21 (inactive)
9 | CNCC(O)c1ccc(O)c(O)c1 (stereo unspecified) |  |  | inactive |  |  | -1.02 (inactive) and -0.655 (inactive)
10 | O=C1c2cccc3c2[C@H](CCC3)CN1[C@@H]1CN2CCC1CC2 | 0.942 (inactive) | 0.737 |  |  |  | 
11 | COc1cc(C(=O)OCCCN2CCCN(CCCOC(=O)c3cc(OC)c(OC)c(OC)c3)CC2)cc(OC)c1OC | 0.925 (inactive) and 0.274 (inactive) | 0.203 and 0.937 | inactive | 10 nM (inactive) |  | -0.89 (inactive) and 0.995 (inactive) and -0.26 (inactive)
12 | CC(N)C(=O)OC(C)(C)Cc1ccc(Cl)cc1 (stereo unspecified) |  |  | inactive | 10 nM (inactive) | 92 AU (inactive) | 
13 | COc1ccc(CCN2CCC(Nc3nc4ccccc4n3Cc3ccc(F)cc3)CC2)cc1 | -0.668 (inactive) and -0.11 (inactive) | -1.26 and 1.21 |  | 10 nM (inactive) | 84 AU (inactive) | -0.615 (inactive) and -2.45 (inactive)
14 | CSc1ccc2c(c1)C(N1CCN(C)CC1)Cc1ccccc1S2 (stereo unspecified) | -0.294 (inactive) and -0.887 (inactive) | 0.279 and -1.2 | inactive | 10 nM (inactive) |  | -1.29 (inactive) and -1.22 (inactive) and -2.1 (inactive)
15 | NS(=O)(=O)Cc1noc2ccccc12 | 0.598 (inactive) and -0.977 (inactive) and -0.661 (inactive) | -0.432 and -0.0491 and -0.914 | inactive |  |  | 1.1 (inactive) and -0.005 (inactive) and 0.465 (inactive)
